Compound activity: PubChem, National Center for Advancing Translational Sciences (NCATS)
Sampled rows, rich in hits. Any-hit rate of the full collection: about 19%.
VP16 counter – counter-screen for ROR gamma inhibitors: Gal4-VP16 reporter; Drosophila S2 Gal4-VP16 UAS-luciferase, luminescence, 20 h; actives 3.5% (n = 310,000); Potency, µM (top dose mostly 53.6 µM), inactives show top-dose activity, negative = inhibition, hits mostly inhibitors; AID 2546;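 note: Gal4-VP16 expression switched on by copper sulfate through the metallothionein promoter; nearly all actives have a fitted effect of over 50% in size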
RORgamma inh – ROR gamma (mouse) transcription inhibition. P51450. Drosophila S2 Gal4-RORgamma UAS-luciferase reporter, 20 h. Potency, µM (highest dose often 53.6 µM), for the others: top-dose activity change, negative = inhibition, most hits filed as inhibitors. actives 5.4% (n = 310,000); note: nearly all actives have a fitted effect of over 60% in size
Target sequence (P51450 whole entry, looked up, the tested form may be a part): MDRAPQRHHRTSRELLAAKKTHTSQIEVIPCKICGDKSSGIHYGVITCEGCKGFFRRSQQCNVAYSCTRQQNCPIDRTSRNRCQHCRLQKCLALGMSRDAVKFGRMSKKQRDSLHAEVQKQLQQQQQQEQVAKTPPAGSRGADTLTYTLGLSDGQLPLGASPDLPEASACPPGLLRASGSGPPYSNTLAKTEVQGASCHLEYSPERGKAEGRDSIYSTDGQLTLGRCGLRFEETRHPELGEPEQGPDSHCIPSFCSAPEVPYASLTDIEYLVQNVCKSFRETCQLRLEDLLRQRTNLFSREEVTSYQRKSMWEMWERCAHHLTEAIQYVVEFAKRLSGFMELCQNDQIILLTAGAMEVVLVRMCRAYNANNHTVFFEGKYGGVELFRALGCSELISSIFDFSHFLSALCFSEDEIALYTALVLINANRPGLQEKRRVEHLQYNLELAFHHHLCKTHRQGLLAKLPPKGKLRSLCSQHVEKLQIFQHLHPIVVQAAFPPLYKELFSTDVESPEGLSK
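Compounds are pin-transferred onto Drosophila Schneider cells expressing a copper-inducible Gal4–ROR gamma transactivation domain fusion. After 1 hr, copper sulfate is added to 700 uM final; luciferase is read 20 hr later.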
DT40 TDP1 CPT – growth inhibition of DT40 Tdp1-/-;hTDP1 cells with camptothecin (screen for TDP1 inhibitors) | AID 686979 | actives 12% (n = 420,000) | chicken DT40 Tdp1-/-;hTDP1 cells + 20 nM CPT, ATP luminescence, 48 h | Potency, µM (doses to about 46.2 µM), for the others: top-dose activity change, negative = growth inhibition, most hits filed as inhibitors; note: nearly all actives have a fitted effect of over 55% in size
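Chicken DT40 Tdp1-/- cells complemented with human TDP1, 400 cells/well, exposed to compounds plus 20 nM camptothecin for at least 48 h at 37 C; viability read as ATP content by CellTiter-Glo luminescence.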
TDP1 inh – inhibitors of human tyrosyl-DNA phosphodiesterase TDP1. Potency, µM (doses to about 130 µM), without a hit: at the top dose activity change, negative = inhibition, most hits filed as inhibitors. recombinant TDP1, AlphaScreen DNA substrate cleavage. AID 485290. actives 0.28% (n = 350,000). Q9NUW8; note: nearly all actives have a fitted effect of over 40% in size
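Signal: AlphaScreen proximity between streptavidin donor and anti-FITC acceptor beads on intact substrate. Reaction: Tdp1 1 nM, substrate 15 nM final, 5 min RT after 15 min compound preincubation.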
TDP1 cell noCPT – qHTS for Inhibitors of human tyrosyl-DNA phosphodiesterase 1 (TDP1): qHTS in cells in absence of CPT. DT40 Tdp1-/- hTDP1 cells, no CPT, ATP luminescence, 48 h. Potency, µM (titrated, usually from 46.2 µM), without a hit: at the highest dose activity change, negative = growth inhibition, actives largely listed as inhibitors. actives 15% (n = 420,000). AID 686978, 2013; note: nearly all actives have a fitted effect of over 55% in size
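Luminescent ATP content (CellTiter-Glo) served as the growth readout. Knockout chicken DT40 cells expressing human TDP1 were exposed to compounds without camptothecin for a minimum 48 hr at 37 °C.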
Active calls of the source: *; ? = inconclusive; · = no result shown; [ ] = another dose, or the depositor's remark. Calls come from the whole dose curve; as a rule, active = well fitted curve in the direction sought with a large enough effect; inconclusive = small, poorly fitted or top-dose-only effect, or another doubt; inactive = no such curve, though single readings can be large; an effect the other way counts as inactive or inconclusive. % is set by controls: 0 for no effect and ±100 for the full control effect; potency is the fitted concentration of half-maximal effect.

SMILES	VP16 counter	RORgamma inh	DT40 TDP1 CPT	TDP1 inh	TDP1 cell noCPT
COC(=O)COc1ccc(-c2nccc(-c3ccc(Br)cc3)n2)cc1	-23.6%	-5.1%	20.6µM*	·	?
CC[C@@H](C)C(NC(=O)OC(C)(C)C)c1cn([C@@H](CCC(=O)OC(C)(C)C)C(=O)N2CCN(C(=O)OC(C)(C)C)CC2)nn1 (stereo partly drawn)	-5.9%	0.4%	?	2.6%	14.6µM*
Cc1csc(SCC(=O)c2cc(C)n(Cc3cccs3)c2C)n1	8.91µM*	6.31µM*	18.4µM*	11.2%	-77.9%
O=C(c1ccc2c(c1)OCO2)C1CCCN(Cc2ccc3cccc(F)c3n2)C1 (stereo not drawn)	-3.9%	-28.5%	?	-1.2%	20.6µM*
CN(C)C(=O)c1ccc(-c2ccc3ncnc(N4CCC(C(=O)O)CC4)c3c2)cc1	1.2%	-12.9%	-9.5%	·	-1.6%
CCN(c1ccccc1)S(=O)(=O)c1cc2c3c(c1)CCN3C(=O)CC2	·	·	·	-3.1%[0.505 µM]	·
O=C(N/N=C/c1ccc2c(c1)OCO2)C(=O)Nc1ccccc1Cl	11.1%	-9.2%	-4.6%	3.7%	8.0%
Cc1ccc(-n2nc3c(N4CCCC(C(=O)NCCc5ccccc5)C4)nnc(C)c3c2C)cc1 (stereo not drawn)	·	·	16.4µM*	2.8%	16.4µM*
CC(C)c1ccc(C(=O)Nc2cc(-c3ccccc3F)nn2-c2ccccc2)cc1	·	·	20.6µM*	8.1%	10.3µM*
O=C1CN(C(=O)c2ccccc2)c2ccccc2N1	4.1%	3.0%	-1.5%	3.3%	-1.8%
O=C(/C=C/c1ccccc1Cl)c1ccc(O)cc1	?	10µM*	16.4µM*	5.1%	14.6µM*
CCOC(=O)N1CCC(N(CCN(C)C)C(=S)Nc2cccc(OC)c2)CC1	0.1%	?	-18.7%	3.7%	16.3%
Cc1cc(C(=O)Nc2cccc(-c3nc(CNC(=O)c4sc(C)nc4C)c(C)o3)c2)c(C)o1	·	·	7.2%[9.04 µM]	·	20.6µM*
CC[C@H]1c2[nH]c3ccccc3c2C[C@@H]2C(=O)N(c3ccc(F)cc3)C(=O)N21	·	·	16.4µM*	·	?
CN(C)S(=O)(=O)c1cc(NC(=O)COC(=O)/C=C/c2ccco2)ccc1Cl	5.3%	13.1%	-30.6%	-1.2%	-26.2%
O=C(N/N=C/c1ccc([N+](=O)[O-])o1)C(O)c1ccccc1 (stereo not drawn)	-26.5%	3.4%	8.2µM*	·	6.51µM*
CC1(c2ccccc2)CC(C)(C)N(C(=O)c2ccccc2Cl)c2ccccc21 (stereo not drawn)	·	·	6.51µM*	·	5.17µM*
C=CCN1C(=O)c2ccc(C(=O)OCC(=O)Nc3ccccc3OC)cc2C1=O	·	·	-1.7%	-0.5%	11.7%
S=C(NCCc1cccc(Cl)c1)NCc1ccccc1	?	8.91µM*	·	-0.4%	·
Cc1ccc(-c2nn(-c3ccccc3)cc2C(=O)N2CCN(c3ccccn3)CC2)cc1	?	?	?	0.0%	29.1µM*
COc1cc(-c2cc(OC)c3c(C)oc(C)c3c(=O)c2)ccc1OC(=O)c1cccc(C)c1	·	·	23.1µM*	4.7%	13µM*
O=c1[nH]c(NNC(=S)NCc2ccccc2)nc2c1C1(CCCCC1)Cc1ccccc1-2	2.82µM*	2.51µM*	?	10.5%	-9.7%
O=C(N/N=C/c1cccc2ccccc12)c1ccccc1Cl	3.1%	-32.5%	-7.2%	·	-3.7%
Cc1ccc2cc(C=O)c(N3CCOCC3)nc2c1C	-12.2%	-19.6%[1.91 µM]	?	·	18.4µM*
S=c1[nH]nc(-c2ccco2)n1-c1ccc(Br)cc1	·	·	10.1%	·	-2.5%
SMILES	VP16 counter	RORgamma inh	DT40 TDP1 CPT	TDP1 inh	TDP1 cell noCPT
COc1ccc([C@H]2N[C@]3(CCCN(CC4CCCCC4)C3=O)[C@H]3C(=O)N(Cc4ccccc4)C(=O)[C@@H]23)cc1	·	·	?	·	20.6µM*
CCOC(=O)c1c(-c2ccc(C)o2)csc1NC(=O)CN1CCOCC1	-1.4%	12.9%	16.4µM*	8.8%	16.4µM*
CC(=O)N[C@@H](CC(C)C)C(=O)N[C@@H](CC(C)C)C(=O)N[C@H](C=O)CCCN=C(N)N	1.8%	-1.7%	·	7.5%	·
CC(=O)c1cccc(NC(=O)c2cc(Cl)sc2Cl)c1	3.8%	30.2%	-8.0%	2.3%	?
N/C(CS(=O)(=O)c1ccccn1)=N\OC(=O)c1ccccc1Cl	6.0%	20.6%	6.9%	5.5%	-5.8%
O=C(CCCCCNc1nc(=S)[nH]c2ccccc12)NCCc1ccccc1	-9.6%	?	?	5.5%	?
COc1ccc(-c2nn(-c3ccccc3)cc2CN(C)CCn2ccnc2C)c(F)c1	-1.6%	-38.2%	18.4µM*	·	?
CCn1cc(CN2CCC(C(=O)Nc3ccc(Oc4ccccc4F)cc3)CC2)cn1	·	·	?	·	20.6µM*
CCOC(=O)C1=C(O)/C(=C\c2sccc2C)N=C1C	0.0%	25.6%	-12.2%	0.6%	-19.7%
Cn1ccc2c(N3c4ccccc4CCc4ccccc43)cc3c(c21)C1CCC3O1 (stereo not drawn)	·	·	23.1µM*	·	20.6µM*
CCOC(=O)C1CCN(Cc2ccccc2C(F)(F)F)CC1	0.2%	23.9%	-20.7%	-6.3%	-7.9%
COc1cccc(C(=O)C2CCCN(Cc3cccc(-n4cccn4)c3)C2)c1 (stereo not drawn)	-6.4%	19.2%	?	·	?
FC(F)(F)c1cnc(-c2cnc(-c3ccncc3)nc2)c(Cl)c1	-8.9%	-7.2%	-2.7%	5.1%	-29.7%
OC[C@@H]1OC(O)[C@@H](O)[C@H](O)[C@H]1O (stereo partly drawn)	0.8%	-20.8%	·	6.2%	·
O=C(CN1CCCC1)Nc1cccc(Cl)c1Cl	0.5%	?	8.3%	·	-9.3%
S=c1[nH]ccn1-c1ccccc1Cl	-14.4%	?	15.0%	?	-4.9%
O=C(CCN1C(=O)C2C3C=CC(C3)C2C1=O)NCCc1ccccc1 (stereo not drawn)	24.9%	-0.4%	?	1.0%	25.9µM*
COCCNC(=O)c1cc(S(=O)(=O)N2CCC3(CC2)OCCO3)ccc1F	·	·	-16.6%	·	-16.6%
COC(=O)CCC(=O)NC1CC(C)(C)Cc2c1cnn2-c1ccc(F)cc1 (stereo not drawn)	-11.0%	?	0.581µM*	-0.1%	?
Cc1nn2c([nH]c(=O)c3ccccc32)c1C=O	11.2µM*	4.47µM*	?	4.8%	-2.0%
O=C(NCC1Cc2cccc(-c3ccccn3)c2O1)c1cnn2cccnc12 (stereo not drawn)	·	·	-4.8%	·	2.5%
Cc1ccc(NC(=O)CSc2nc(-c3cccs3)cc(C(F)(F)F)n2)cc1C	·	·	7.31µM*	2.1%	5.8µM*
Cc1cccc(COC[C@H](CC(C)C)N2CCN(C(=O)c3ccc(C(F)(F)F)cc3)CCC2=O)c1	·	·	?	·	16.4µM*
